The results in this text go back to the supplement of paper PMC11219838.

Unmarked numbers belong to inactive results.

The test system of the assay is Caenorhabditis elegans L1 (N2). Description: survival and reproduction score of C. elegans L1 (0: 0-10 living worms, 1: 11-20, 2: 21-50, 3: >50, 4: overgrown) (score 0-4); higher = more worms, less nematicidal, active = 1 or less; extreme values may be limits of the assay. Particulars: 60 µM; 6 days; temperature: 20 °C. Summed up: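 Worm survival and reproduction were recorded as an ordinal score of living worms per well, read under a dissection microscope. Each 96-well well held about 20 synchronized C. elegans N2 L1s with E. coli HB101 in liquid NGM and compound at 60 µM final (0.6% v/v DMSO), sealed and shaken at 200 rpm, 20 °C, for 6 days. Scores ranged from 0 (0–10 worms) to 4 (overgrown, starved) and were the mean of two biological replicates.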
As to `CCOc1nc(-c2ccccc2)ccc1-c1noc(-c2cccc(OC)c2)n1`, the “survival and reproduction score” value is 4.

For the molecule `COc1ccc(-c2noc(-c3ccc(C)c(C)c3)n2)cc1`, the “survival and reproduction score” value was 2.

For the molecule `Cc1cccc(-c2nnc(SCC(=O)Nc3ccc(Br)c(C)c3C)o2)c1`, the “survival and reproduction score” value was 4.

`COc1nc(-c2ccccc2)ccc1-c1noc(C(C)C)n1`: the “survival and reproduction score” value is 4.

For the molecule `COc1cccc(-c2noc(COc3ccc4ccccc4c3)n2)c1`, the “survival and reproduction score” value was 4.

`CC(Oc1ccc(C(C)(C)C)cc1)c1nc(-c2ccncc2)no1` (stereo not drawn): the “survival and reproduction score” value is 4.

`O=C(CSc1nnc(-c2ccccc2)o1)OCc1ccccc1`: the “survival and reproduction score” value is 4.

On to `COc1ccc(CCC(=O)Nc2ccc(-c3noc(-c4ccc(F)cc4)n3)cc2)cc1`, for which the “survival and reproduction score” value was 4.

`COc1cccc(-c2nc(-c3ccccc3)no2)c1`: the “survival and reproduction score” value is 1.5.

Take `CN(C(=O)CSc1nnc(-c2ccccc2)o1)c1ccccc1`: the “survival and reproduction score” value was 4.

`Cc1ccc(-c2noc(-c3ccc(Br)cc3)n2)cc1`: the “survival and reproduction score” value was 4.

Regarding `COc1ccc(-c2noc(COc3ccccc3C)n2)cc1`, the “survival and reproduction score” value was 4.

`COc1cccc(-c2noc(COc3cc(C)ccc3C)n2)c1`: the “survival and reproduction score” value is 4.

For the molecule `Cc1ccc(NC(=O)CSc2nnc(-c3ccccc3)o2)cc1C`, the “survival and reproduction score” value is 4.

With `Clc1ccc(CSc2nnc(-c3ccccn3)o2)cc1`, the “survival and reproduction score” value was 4.

With `COc1ccc(Cl)cc1-c1noc(-c2ccccc2)n1`, the “survival and reproduction score” value was 1 (active).

As to `COc1ccc(Cl)cc1-c1noc(COc2ccccc2)n1`, the “survival and reproduction score” value was 4.

With `Cc1ccc(SCc2nc(-c3cccc(C)c3)no2)cc1`, the “survival and reproduction score” value is 4.

As for `CCc1nc(-c2ccc(-c3ccccc3)nc2OC)no1`, the “survival and reproduction score” value was 4.

As to `CCOc1cc(-c2nc(-c3cc4ccccc4nc3OC)no2)cc(OCC)c1OCC`, the “survival and reproduction score” value is 4.

As to `Cc1ccc(SCc2nc(-c3ccccc3)no2)cc1`, the “survival and reproduction score” value is 4.

Regarding `Cc1cccc(-c2nnc(SCC(=O)NC(C)c3ccccc3)o2)c1` (stereo not drawn), the “survival and reproduction score” value was 4.

For the molecule `CNC(=O)c1ccccc1-c1nc(-c2ccc(Cl)cc2)no1`, the “survival and reproduction score” value was 4.

`O=C(Nc1cccc(-c2noc(-c3cccnc3)n2)c1)c1cccs1`: the “survival and reproduction score” value is 4.

`CCOc1ccccc1NC(=O)CSc1nnc(-c2ccco2)o1`: the “survival and reproduction score” value is 4.

Take `Clc1cccc(OCc2nc(-c3cccs3)no2)c1`: the “survival and reproduction score” value was 0 (active).

Turning to `COC(=O)c1ccc(CSc2nnc(-c3ccncc3)o2)cc1`, the “survival and reproduction score” value was 4.

For `O=C(CSc1nnc(-c2ccccc2)o1)Nc1ccc(Br)cc1F`, the “survival and reproduction score” value is 4.

For `COc1nc(-c2ccccc2)ccc1-c1noc(-c2ccccc2C)n1`, the “survival and reproduction score” value was 4.

For the molecule `COc1ccc(-c2noc(-c3ccc(Cl)cc3)n2)cc1`, the “survival and reproduction score” value is 3.

Regarding `COc1ccc(-c2noc(COc3ccc4c(c3)CCCC4)n2)cc1`, the “survival and reproduction score” value is 4.

Take `CCOc1ccccc1NC(=O)CSc1nnc(-c2ccccc2)o1`: the “survival and reproduction score” value was 4.

As to `Cc1ccc(SC(C)c2nc(-c3cccnc3)no2)cc1` (stereo not drawn), the “survival and reproduction score” value was 4.

Turning to `O=C(CSc1nnc(-c2ccccc2)o1)Nc1cccc(F)c1`, the “survival and reproduction score” value was 4.

For the molecule `COc1ccc(CCC(=O)Nc2ccc(-c3noc(-c4ccccc4C)n3)cc2)cc1`, the “survival and reproduction score” value is 4.

Consider `Clc1ccc(-c2nc(-c3ccccc3Br)no2)cc1`, for which the “survival and reproduction score” value was 3.5.

As for `Clc1ccc(-c2noc(COc3ccccc3Cl)n2)cc1`, the “survival and reproduction score” value was 4.

With `Brc1ccc(-c2noc(-c3ccc(Br)o3)n2)o1`, the “survival and reproduction score” value is 0.5 (active).
